Sampled rows, rich in hits. Any-hit rate of the full collection: about 2.5%.
SUMO Mot1 rescue: blocks SUMOylation pathway, rescuing yeast Mot1-301 growth; S. cerevisiae Mot1-301 growth rescue, ATP luminescence, 38.5C; percent above DMSO median, 100 means doubled; growth rescue, % at 18.8 µM; 320,000 tested, 1% active; AID 2716;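 active means every valid replicate shows activation above 250% relative to neutral control wells; inactive means the rest, any valid replicate at or below 250%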;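 further: OY570 slx delta 5 strain wells were the positive control but not used for scaling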
V-ATPase pHluor: yeast V-ATPase proton transport regulation by pHLuorin. AID 504577. S. cerevisiae, pHLuorin cytosolic pH fluorescence. 350,000 tested, 0.37% active. response, % at 10 µM; in the data active means response mostly above about 7.3%, no sharp cut-off; inactive means mostly below about 5.4%; further: actives read high
AI-2 QS mod: modulates the Vibrio harveyi AI-2 quorum sensing system; 300,000 tested, 0.4% active; activity change, % at 7.5 µM; Vibrio harveyi JMH597 AI-2 luminescence/OD600 ratio, 9 h; hits give low values; strain lacks LuxN and CqsS sensors; 0 = neutral-control median; in the data active means activity change below about -75%, passing the limit was not always enough;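 further: luminescence divided by OD600 gain over 9 h not by final OD600 alone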
Efflux pump inh: inhibitors of Candida antifungal efflux pumps expressed in yeast | inhibition, % at 10 µM | S. cerevisiae Candida pump triplex, Nile Red efflux | 330,000 tested, 0.44% active;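 active means plate passing quality check with inhibition over a set limit, or well fluorescence over plate mean plus 4 SD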;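 further: Nile Red retained in pooled yeast measured as flow cytometry median fluorescence; 0% = buffer negative control and 100% = Enniatin B positive control; higher means more Nile Red kept so more efflux inhibition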
ATG4B inh: blocks human ATG4B protease cleavage of LC3 substrate | ATG4B cleavage of LC3-PLA2, NBD-HPC fluorescence, 1 h | AID 504462 | Q9Y4P1 | inhibition, % at 8.33 µM | 340,000 tested, 0.51% active; in the data active means inhibition above about 40%
Target sequence (Q9Y4P1 whole entry, looked up): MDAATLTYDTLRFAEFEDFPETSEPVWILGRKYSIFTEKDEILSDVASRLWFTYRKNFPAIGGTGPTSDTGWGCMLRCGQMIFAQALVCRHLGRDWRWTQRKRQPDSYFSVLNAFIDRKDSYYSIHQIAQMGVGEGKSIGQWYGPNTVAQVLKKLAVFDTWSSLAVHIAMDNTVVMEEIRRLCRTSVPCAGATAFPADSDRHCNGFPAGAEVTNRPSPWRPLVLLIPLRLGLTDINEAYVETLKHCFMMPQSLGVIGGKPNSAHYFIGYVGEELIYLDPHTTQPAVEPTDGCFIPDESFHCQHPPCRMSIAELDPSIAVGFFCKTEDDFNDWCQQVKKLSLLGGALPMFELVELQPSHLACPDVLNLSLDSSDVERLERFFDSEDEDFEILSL
Yeast Mot1 SUMO: inhibits SUMO pathway, affecting Mot1-301 yeast growth; 2,300 tested, under 10 active; shares compounds with SUMO Mot1 rescue; S. cerevisiae Mot1-301 galactose growth, ATP luminescence, 24 h; -100 = growth of slx-deleted rescue strain; growth activity, percent, % at 42 µM;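 active means Signal drops as the depositor expects, and the fitted half-maximal dose is no more than ten times the top valid tested dose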;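 further: more negative values mean stronger growth rescue toward the control strain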
Cmpd fluor yeast: counter-screen for efflux pump inhibitors: compound fluorescence; shares compounds with Efflux pump inh; S. cerevisiae AD/pABC3, flow cytometry; AID 588517; fluorescence ratio to DMSO, % at 10 µM; 1,700 tested, 4% active;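 active means fluorescence ratio to DMSO above its plate's cutoff, the plate mean ratio plus 5 SD, cut at about 210% in these data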;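 further: unstained yeast with no Nile Red so the signal is compound autofluorescence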
Mdr1 pump inh: Candida Mdr1 efflux pump inhibition; inhibition, % at 10 µM; S. cerevisiae AD/CaMDR1, Nile Red efflux, flow cytometry; shares compounds with Efflux pump inh; 1,700 tested, 1% active; in the data active means inhibition above about 26%;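 further: 0% = DMSO vehicle and 100% = reference inhibitor; higher means more Nile Red retained so more efflux inhibition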
Cdr2 pump inh: blocks the Candida albicans Cdr2 efflux pump in yeast; AID 588520; Nile Red retention ratio vs DMSO, % at 10 µM; shares compounds with Efflux pump inh; S. cerevisiae AD/CaCDR2, Nile Red retention, flow cytometry; 1,700 tested, 4% active; in the data active means Nile Red retention ratio vs DMSO above about 190%;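 further: higher ratio means more blocking of Cdr2 efflux of the dye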
CaCdr1 efflux inh: inhibitors of Candida albicans Cdr1 efflux pump | shares compounds with Efflux pump inh | S. cerevisiae AD/CaCDR1, Nile Red efflux, flow cytometry | inhibition, % at 10 µM | 1,700 tested, 1% active | AID 588522;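 active means inhibition above the screen-wide mean plus twice its standard deviation, cut at about 32% in these data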
VATPase regulator: regulators of yeast V-ATPase proton transport; shares compounds with V-ATPase pHluor; S. cerevisiae pHLuorin cytosolic pH; response, % at 10 µM; AID 602197; 980 tested, 2% active; in the data active means response above about 24%;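 further: plate controls were vehicle wells for no effect and positive control wells for full effect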
Numbers without * were called inactive; ? = inconclusive; . = no result given; + = active, no number; ! = a repeat was not active.

SMILES | SUMO Mot1 rescue | V-ATPase pHluor | AI-2 QS mod | Efflux pump inh | ATG4B inh | Yeast Mot1 SUMO | others
CN(C)c1ccc(/C=C/C=C/c2sc3ccccc3[n+]2C)cc1 | -8 | -3 | 26 | 0 | 1 | .
CCN(CC)c1ccc(N=Cc2c(O)n(Cc3ccccc3)c(=O)[nH]c2=O)cc1 | 385*! | 46*! | 3 | 1 | -6 | 0 | VATPase regulator=-41
CN1C2CCC1CC(OC(=O)c1ccc([N+](=O)[O-])cc1)C2 (centres undefined) | 474* | 0 | -1 | 0 | 4 | 0
Cc1ccccc1NC1=NCCCS1 | 469* | 2 | 26 | 0 | -15 | 0
Cc1cnc(NC(=O)CN2CCCCC2)s1 | 116 | -2 | -1 | 0 | -12 | .
CN1C(=O)NC(=O)[C@]2(Cc3ccccc3N3CCN(c4ccccc4)CC32)C1=O (some centres undefined) | 663* | -4 | 5 | 0 | 12 | 1
O=P(Nc1c(Cl)cccc1Cl)(c1ccccc1)c1nc2c(s1)CCCC2 (centres undefined) | 2 | 0 | 28 | 5.9* | 5 | . | Cmpd fluor yeast=109;Mdr1 pump inh=-1;Cdr2 pump inh=102;CaCdr1 efflux inh=0
Cn1c(O)c(C(c2ccccn2)c2c(O)n(C)c(=S)n(C)c2=O)c(=O)n(C)c1=S | 477* | 2 | -28 | 0 | 5 | 0
O=c1[nH]c(=S)[nH]c(O)c1/C=C1/C=c2ccccc2=N1 | 256 | -3 | 28 | 0.5* | 6 | . | Cmpd fluor yeast=97;Mdr1 pump inh=0;Cdr2 pump inh=118;CaCdr1 efflux inh=0
O=Cc1cn(Cc2ccccc2F)c2ccccc12 | + | 2 | 2 | 0 | -7 | 0
Fc1ccc2c(c1)nnn2C1CCN(Cc2c(Cl)cccc2Cl)CC1 | 16 | -5 | 11 | 0 | 1 | .
[N-]=[N+]=NCCN1CCC(O)CCC1=O (centres undefined) | + | 26* | 10 | 0 | -6 | 0 | VATPase regulator=-1
N=c1c[n+](C2CCCCC2)[n-]o1 | 484* | 0 | 35 | 0 | 2 | 1
COc1ccc(C2(C#N)CC[N+](C)(C)CC2)cc1 | -9 | -3 | -2 | 0 | -7 | .
Cc1ccc(CN2CCCC(C(=O)c3sccc3C)C2)o1 (centres undefined) | -2 | 5 | 9 | 0 | 4 | .
O=C(N/N=C/c1c(O)n(Cc2ccc(F)cc2)c(=O)[nH]c1=O)c1ccccc1O | 39 | 3 | 22 | 0 | 11 | .
COC(=O)C1=C(c2ccc(OCc3ccccc3)c(F)c2)C[C@@H]2CC[C@H]1N2C | . | -1 | . | . | . | .
COc1ccc(-n2c(/C=C/c3ccc(O)cc3)nc3ccccc3c2=O)cc1 | -23 | 4 | -5 | 0 | 36 | .
Cc1cc(C)c(S(=O)(=O)N2Cc3ccccc3-n3nncc3C2)c(C)c1 | . | 2 | . | . | . | .
COc1ccccc1N1C(=O)NC(=O)/C(=C\c2cnn(-c3ccccc3)c2)C1=O | 5 | 0 | 7 | 0 | 8 | .
Cc1ccccc1-c1ccc2n1Cc1cnnn1-c1ccccc1-2 | . | 3 | . | . | 24 | .
CC(C)COC(=O)c1ccccc1C(=O)OCC(C)C | -13 | 2 | 28 | 0 | 0 | .
CCC12CN3CCN(CC(C3)/C1=N/NC(=O)c1ccncc1)C2 | 507* | 0 | 21 | 0 | 3 | 1
COC1C(C)OC(OC2CC(C)(O)Cc3cc4c(c(O)c32)C(=O)c2c(O)cc3c(c2C4=O)OC2OC3(C)C(O)C(N(C)C)C2O)C(OC)C1(C)OC (centres undefined) | . | -1 | . | . | -36 | .
CCCC12CN3CCN(CC(C3)/C1=N\NC(=O)c1ccncc1)C2 | -2 | -2 | 1 | 0 | 4 | .
SMILES | SUMO Mot1 rescue | V-ATPase pHluor | AI-2 QS mod | Efflux pump inh | ATG4B inh | Yeast Mot1 SUMO | others
C=CCN1C(=O)NC(=O)/C(=C/c2cc3c4c(c2)CCCN4CCC3)C1=O | -7 | -2 | 18 | 1.6* | 1 | . | Cmpd fluor yeast=118;Mdr1 pump inh=0;Cdr2 pump inh=114;CaCdr1 efflux inh=0
Fc1ccc2c(c1)nnn2C1CCN(Cc2nnnn2C2CCCCC2)CC1 | 733* | -1 | 2 | 0 | -17 | 0
CC(C)[C@H]1C(=O)O[C@H](C(C)C)C(=O)N(C)[C@@H](C(C)C)C(=O)O[C@H](C(C)C)C(=O)N(C)[C@@H](C(C)C)C(=O)O[C@H](C(C)C)C(=O)N1C | 10 | 0 | -5 | 86* | -12 | . | Cmpd fluor yeast=92;Mdr1 pump inh=123*;Cdr2 pump inh=114;CaCdr1 efflux inh=80*
CN1C2CCC1CC(OC(=O)CCN1CCCC1)C2 (centres undefined) | 286 | -2 | 15 | 0.5* | -5 | . | Cmpd fluor yeast=102;Mdr1 pump inh=0;Cdr2 pump inh=107;CaCdr1 efflux inh=0
CN(C)[C@@H]1C(=O)C(C(N)=O)=C(O)[C@@]2(O)C(=O)C3=C(O)c4c(O)cccc4[C@@](C)(O)C3C[C@@H]12 (some centres undefined) | 0 | -5 | -64 | 0 | -5 | .
CC[n+]1c(/C=C/C=C/c2ccc(N(C)C)cc2)sc2ccccc21 | -43 | 0 | ? | 9.9* | 29 | . | Cmpd fluor yeast=+;Mdr1 pump inh=10;Cdr2 pump inh=114;CaCdr1 efflux inh=0
COc1ccc(-n2c(-c3ccc(C)cc3)nc3ccccc3c2=O)cc1 | 4 | 0 | 20 | 0 | 24 | .
Fc1ccccc1CN1CCN(c2ccc(Cl)cc2)CC1 | -11 | -1 | 1 | 1.7* | 11 | . | Cmpd fluor yeast=92;Mdr1 pump inh=0;Cdr2 pump inh=89;CaCdr1 efflux inh=0
Clc1cnc(Oc2ccc(Oc3ncc(Cl)cc3Cl)cc2)c(Cl)c1 | 623* | -2 | 27 | -1 | -6 | 0
Cc1ccccc1-n1c(O)c(C(c2ccncc2)c2c(O)n(-c3ccccc3C)c(=O)[nH]c2=O)c(=O)[nH]c1=O | -8 | 2 | -10 | 0 | -5 | .
CCOc1ccc(N2C(=O)NC(=O)/C(=C\c3cc(OC)c(OC)cc3[N+](=O)[O-])C2=O)cc1 | -2 | 0 | 12 | 0 | -5 | .
CC(C)Oc1ccc(C2(C#N)CC[N+](C)(C)CC2)cc1 | 670* | -3 | 6 | 0 | 8 | 1
CN1C2CCC1CC(OC(=O)c1cccc(O)c1)C2 (centres undefined) | . | 6 | . | . | -23 | .
CCOP(=O)(Cc1cc(C(=O)CC)c(C)o1)OCC | 658* | 0 | 29 | 0 | 4 | 0
CN1C(=O)C(=Cc2ccc(N3CCCCC3)o2)C(=O)N(C)C1=S | 848* | 0 | 3 | 0 | -4 | 0
CCc1c(-c2ccccc2)nc2ccccc2c1C(=O)N1CCC2(CC1)OCCO2 | 10 | -1 | 21 | 0 | 4 | .
CN(C)CCN(C(=O)COc1ccc(Cl)cc1)c1nc2cc3c(cc2s1)OCO3 | 14 | 2 | 21 | 0 | -6 | .

Screening data (PubChem BioAssay)
